Screening results: PubChem, National Center for Advancing Translational Sciences (NCATS)
Pf growth 48h: P. falciparum growth inhibition at 48 hours (one generation) | Potency, µM (series often up to 28.7 µM), for the others: at the highest dose activity change, negative = inhibition, hits mostly inhibitors | 5.9% of 310,000 active | P. falciparum luciferase growth in erythrocytes, 48 h; also: % is scaled to controls: 0 for no effect and ±100 for the full control effect
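Luminescence readout; reporter = integrated firefly luciferase in P. falciparum. RBC culture at 2% hematocrit, 0.1% parasitemia final, 37 C/5% CO2; decreased signal taken as growth inhibition.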
AMA1 RON2 block: AMA1-RON2 (P. falciparum) interaction inhibition. AlphaScreen AMA1-biotinylated RON2 peptide binding. AID 720542. Potency, µM (titrated, usually from 58.2 µM), for inactives: top-dose activity change, negative = inhibition, hits mostly inhibitors. 0.2% of 360,000 active;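 also: 0% = vehicle wells and -100% = peptide control; nearly all actives have a fitted effect of over 45% in size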
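AMA1 (3D7) with his tag at 25 nM final met compounds first, then biotinylated RON2 peptide at 25 nM; detection used donor plus acceptor beads, 10 µg/mL apiece, read by AlphaScreen after 30 min at room temperature.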
HCV inh: HCV inhibition; 3.4% of 340,000 active; Potency, µM (series often up to 41.8 µM), inactives show top-dose activity change, negative = inhibition, most hits filed as inhibitors; Huh7.5.1 HCVcc-Cre infection, luciferase reporter, 44 h; also: % is scaled to controls: 0 for no effect and ±100 for the full control effect
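Whole-lifecycle infectious HCVcc-Cre system; cells 1,000/well, compound then virus (~0.5 moi) added 4 h after plating, 44 h culture. Luciferase read 15 sec following 15 min substrate incubation, room temp.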
SARS PLP yeast: inhibitors of SARS-CoV papain-like protease in yeast; S. cerevisiae expressing SARS-CoV PLpro, growth rescue; Potency, µM (highest dose often 32.9 µM), without a hit: top-dose activity, positive = growth rescue, usual class: activators; 0.19% of 330,000 active; AID 485353; calls by dose curve; also: 0% is about no effect; nearly all actives have a fitted effect of over 55% in size
NS1 function inh: blocks influenza NS1 protein function; Potency, µM (doses to about 46.1 µM), for the others: at the highest dose activity, positive = more growth; 0.4% of 270,000 active; AID 2326; calls by dose curve; also: actives are rising curves; nearly all actives have a fitted effect of over 50% in size
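Read-out: OD600 growth recovery of NS1-expressing budding yeast. Cells grown overnight at 30C in -URA glucose medium, washed, resuspended and diluted 1:100 in 2% galactose assay medium, pH 6.0. Same strain lacking NS1 served as positive control.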
Pf growth 96h: inhibits malaria parasite growth, 96 h; 6.9% of 320,000 active; P. falciparum luciferase reporter growth, 96 h; AID 504834; Potency, µM (top dose mostly 28.7 µM), inactives show at the top dose activity change, negative = inhibition, most hits filed as inhibitors; also: % is scaled to controls: 0 for no effect and ±100 for the full control effect
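Compounds incubated with erythrocytes infected by luciferase-expressing P. falciparum (2% hematocrit, 0.05% parasitemia final) for 96 hours, 37 C in 5% CO2. Growth inhibition scored as decreased luciferase luminescence.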
* = called active by the depositor; i = inactive; ? = inconclusive; / = no result given; ! = repeats disagree; [ ] = another dose, or the depositor's remark. A selection: hits, their analogues and other compounds. The true share with any hit is near 12%. Unless noted, calls follow the shape of the dose curve; as a rule, active = well fitted curve in the direction sought with a large enough effect; inconclusive = small, poorly fitted or top-dose-only effect, or another doubt; inactive = no such curve, though single readings can be large; an effect the other way counts as inactive or inconclusive. Potency is read from the fitted curve at half-maximal effect.

SMILES	Pf growth 48h	AMA1 RON2 block	HCV inh	SARS PLP yeast	NS1 function inh	Pf growth 96h
CC(CC(=O)Nc1ccc(-c2ccno2)cc1)n1cccn1 (stereo not drawn)	-20.3%	4.1%	-2.9%	-5.8%	4.7%	-22.0%
CC(C)CC(NC(=O)OC(C)(C)C)c1cn([C@@H](CCC(=O)OC(C)(C)C)C(=O)N2CCN(C(=O)OC(C)(C)C)CC2)nn1 (stereo partly drawn)	?	9.4%	13.0%	0.0%	7.6%	10.4µM*
CCOc1ccc(/C=N/N2C(=O)C(CC(=O)Nc3ccc(F)cc3F)SC2=NC)cc1OC (stereo not drawn)	11.7µM*	7.3%	-15.6%	15.3%	7.0%	11.7µM*
O=C(Cn1[nH]c(=O)c2ccccc2c1=O)NCCN1C(=O)S/C(=C\c2ccccc2)C1=O	/	-2.2%	11.2µM*	-0.8%	/	/
Cc1ccc(-c2nc3[nH]c(=O)cc(NC(=O)C(C)C)n3n2)cc1	0.294µM*	13.5%	9.2%	0.6%	-1.8%	0.0828µM*
CCOC(=O)C1(CCOc2ccccc2)CCN(Cc2ccc(O)c(OCC)c2)CC1	14.7µM*	-7.0%	?	-4.4%	1.1%	-24.5%
O=C(c1ccc(Cn2c(=S)[nH]c3ccccc3c2=O)cc1)N1CCN(c2ccccn2)CC1	?	48.4%	11.2µM*	-1.0%	3.7%	?
Cc1cc(NCc2ccccc2)nc2ccccc12	?	12.2%	?	-14.2%	-1.3%	16.9%
COc1ccc(N2CCN(C(=O)CN(c3ccccc3)S(=O)(=O)c3ccc(OC)cc3)CC2)cc1	-29.5%	-24.5%	?	6.5%	1.2%	/
CCn1c(=O)n(CC)c2cc(N3CCCC3)c(NC(=O)c3cccc(C)c3)cc21	0.0%	-6.0%	12.6µM*	-3.7%	-13.0%	?
CC(=O)Nc1nc(C)c(-c2csc(Nc3ccccn3)n2)s1	-1.8%	-2.1%	10µM*	-3.7%	3.3%	?
COc1ccc(CCNC(=O)CSc2nn(-c3ccccc3)c(=S)s2)cc1	-8.6%	-11.0%	4.2%	5.9%	-5.4%	-5.6%
Cc1ccccc1C(=O)NC(C(=O)Nc1nc2c(s1)CCCC2)C(C)C (stereo not drawn)	?	9.9%	-1.3%	?	?	4.65µM*
Cc1ccccc1N(C)S(=O)(=O)c1ccc2[nH]cc(C(=O)NCC3CCCO3)c(=O)c2c1 (stereo not drawn)	?	-6.3%	6.1%	0.2%	-4.1%	?
Cc1ccc(NC(=S)N(CCC(C)C)C(C)c2ccncc2)c(Cl)c1 (stereo not drawn)	?	-14.7%	?	-7.2%	9.9%	?
CCCNC(=O)c1cc(S(=O)(=O)N2CCc3ccccc32)cn1C	8.9%	0.0%	8.91µM*	1.0%	7.9%	9.8%
Cc1cccc(N2Cc3ccc(Br)cc3C2)c1	/	14.4%	-1.0%	/	/	/
CC1CCC2(CC1)NC(=O)N(CC(=O)N1CCN(C(=O)c3ccco3)CC1)C2=O (stereo not drawn)	38.1%	0.0%	1.8%	5.4%	/	1.3%
CC(Oc1cccc2cccnc12)C(=O)N/N=C/c1ccc2c(c1)OCO2 (stereo not drawn)	/	11.5%	-1.6%	/	/	/
O=C(Nc1ccccc1)C(=O)c1cn(CC(=O)N2CCCCC2)c2ccccc12	-20.2%	0.0%	-29.1%	2.1%	?	10.4µM*
Cc1ccc(C(=O)N[C@@H](C)CN2C3=NC[C@H](C(C)C)N3C[C@H]2Cc2ccc(O)cc2)cc1Br	?	-10.8%	-4.8%	16.3%	-6.2%	9.28µM*
COC(=O)c1c(C)[nH]c(C(=O)OCC(=O)c2c(N)n(CC(C)C)c(=O)n(C)c2=O)c1C	/	-0.8%	3.98µM*	-2.5%	/	/
O=C(Nc1ccc(Cl)cc1)c1cc(S(=O)(=O)N2CCOCC2)cs1	/	1.0%	5.62µM*	7.3%	-3.9%	-4.7%
Cn1nc(C(=O)Nc2cccc(S(=O)(=O)N3CCOCC3)c2)c2ccccc2c1=O	?	-3.7%	?	-2.0%	/	-5.2%
CCOc1ccc(NC(=O)CCC(=O)NNC(=O)Nc2ccc(Cl)cc2)cc1	12.9%	18.5%	19.6%	0.5%	-1.2%	31.6%
SMILES	Pf growth 48h	AMA1 RON2 block	HCV inh	SARS PLP yeast	NS1 function inh	Pf growth 96h
O=C(Nc1ccccc1-c1ccccc1)c1ccccc1Br	0.0%	-2.2%	-7.8%	-5.6%	-11.2%	0.0%
O=C(Nc1nnc(C2CC2)o1)c1ccc(S(=O)(=O)N2CCCCC2)cc1	?	40.0%	-5.4%	0.4%	-10.8%	16.5µM*
CN1CCN(c2nc(-c3ccncc3)nc3ccccc23)CC1	9.28µM*	-16.8%	?	4.6%	-24.8%	/
O=C(COc1ccc(/C=N/NC(=O)c2ccccc2)cc1)Nc1ccc([N+](=O)[O-])cc1	36.8%	2.1%	14.3%	-3.4%	-3.5%	32.3%
COc1ccc(OC)c(NS(=O)(=O)c2cc3c4c(c2)CCN4C(=O)CC3)c1	-1.7%	2.5%	?	4.5%	/	7.3%
COc1ccc(C2=C(C=C(C#N)C#N)C(c3ccccc3C)c3ccccc3O2)cc1OC (stereo not drawn)	9.28µM*	-17.1%	?	10.6%	26.7%	?
CCOC(=O)SC1=N/C(=C\c2ccc(N(C)C)cc2)C(=O)S1	20.6%	?	4.7%	-9.7%	-5.7%	10.9%[5.75 µM]
Cc1csc(SCC(=O)NCc2ccccc2Cl)n1	20.8%	-10.4%	-12.7%	1.1%	/	?
CCOc1ccc(S(=O)(=O)Nc2ccccc2C(=O)N2CCOCC2)cc1	13.5%	-17.0%	15.6%	1.0%	-5.4%	0.6%
COc1ccc(-c2sc3cc4c(cc3c2C#Cc2cncn2C)OCO4)cc1	/	4.9%	5.01µM*	3.4%	/	/
COc1ccc(C(=O)Oc2c(CN3CCOCC3)cc(Cl)c3cccnc23)cc1	14.7µM*	-18.0%	12.6µM*	-2.1%	-21.9%	/
COc1cccc(CNC(=O)c2cccc(S(=O)(=O)N3CCN(c4ccc(F)cc4)CC3)c2)c1	?	-2.3%	?	-4.3%	/	?
c1ccc2c(NCCc3c[nH]c4ccccc34)c3ccccc3nc2c1	0.586µM*	?	14.1µM*	-0.2%	-2.3%	3.29µM*
COc1cc(/C=C/C(=O)c2ccc(O)cc2)ccc1OCC#N	13.1µM*	17.0%	?	-8.6%	-6.8%	?
Cc1cc(C)n(-c2ccc(C(=O)Nc3ccc4c(c3)OCO4)cc2)n1	/	-1.3%	?	-0.7%	-111.4%	-15.9%
CCN(CC)S(=O)(=O)c1ccc(N2CCCCC2)c(NC(=O)C2=COCCO2)c1	1.85µM*	-8.5%	?	1.0%	/	1.47µM*
O=C(O)CSCc1cccc2ccccc12	/	/	/	/	-3.5%	/
COc1ccc(CC(=O)Nc2nc3ccc(F)cc3s2)cc1S(=O)(=O)N1CCOCC1	?	-20.1%	12.6µM*	-1.6%	0.7%	6.57µM*
CCOc1ncccc1C(=O)OCC(=O)Nc1ccc2c(c1)OCO2	-17.7%	4.5%	16.4%	-3.3%	/	2.9%
CN1CCN(CC(=O)N2c3ccccc3C(=O)Nc3cccnc32)CC1	-0.8%	/	2.3%[8.37 µM]	-4.2%	-3.5%	15.1µM*!
